We go through 30 molecules from PubChem BioAssay (EPA / NIEHS).

Active and inactive are the calls of the source. How the source made its calls: active means hit-call score of the fitted dose curve at least 0.9, where 1 is the maximum; inactive means score below 0.9.

One may read the AC50 as the concentration giving half of the maximal activity seen.

Read-out in one assay: HGF (gene 3082)
In words: LTEA_HepaRG_HGF: Life Technologies and Expression Analysis (LTEA) Assay for Hepatocyte Growth Facto (HGF) using HepaRG (AID 2283505). The conditions noted are these: mRNA level, 48 h; actives raise or lower the signal. The procedure, abridged: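 Gain or loss of HGF mRNA in human HepaRG liver cells after 48 h chemical exposure; eight concentrations up to 100 uM with 0.5% DMSO vehicle, quantified by TaqMan qRT-PCR.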
Take `CC(C)OC(=O)C(C)(C)Oc1ccc(C(=O)c2ccc(Cl)cc2)cc1`: the result was inactive.
Regarding `CCCC[C@H]1CN(CC2CCOCC2)C(=O)OC12CCN(C1(C)CCN(C(=O)c3c(C)ncnc3C)CC1)CC2`, the call was inactive.
Still for that read-out and setting: as for `CCCCCCCCCCCCCCOS(=O)(=O)O`, the entry is “inactive”.
In the case of `OCC(CO)n1cnc(-c2ccc(F)cc2)c1-c1ccnc(Oc2ccccc2)n1`, the call was inactive.
On the same count and under the same terms, as for `CC(C)(O)c1ccc(CNC(=O)c2cccnc2Oc2ccc(F)cc2)cc1`, the entry is “inactive”.
On the same count and under the same terms, as for `Cc1cc(SC2=C(O)C[C@@](CCc3ccc(N)cc3)(C(C)C)OC2=O)c(C(C)(C)C)cc1CO`, the entry is “inactive”.
The same measure, in the same setting: under `N[C@@H](Cc1c[nH]c2ccccc12)C(=O)O` stands “inactive”; under `CC(C)c1cccc(C(C)C)c1`, “inactive”.
Consider `CC(=O)S[C@H](C(=O)N[C@H]1Cc2ccccc2[C@H]2CCC[C@@H](C(=O)O)N2C1=O)C(C)C`, for which the result was inactive.
Still for that read-out and setting: under `COc1ccc(C(=O)Nc2nc3ccccc3c(NCc3ccccc3)c2C#N)cc1` stands “inactive”.
Same read-out and setting: as for `O=C(Oc1ccccc1)c1cccc(C(=O)Oc2ccccc2)c1`, the entry is “inactive”; as for `CN(C)C(=O)NC1(c2ccccc2)CCN(CC[C@@]2(c3ccc(F)c(F)c3)CN(C(=O)c3ccccc3)CCO2)CC1`, “inactive”.
Still for that read-out and setting: as for `CC(C)c1cccc(C(C)C)c1NC(=O)NS(=O)(=O)c1cc(C(C)(C)O)co1`, the entry is “inactive”; as for `O=C1c2c(O)cccc2Cc2cccc(O)c21`, “inactive”.
`O=[Si]=O`: the result was inactive.
The same measure, in the same setting: under `CC(C)(C)c1ccccc1` stands “inactive”; under `Cc1ccc(C(C)(C)C)c(O)c1`, “inactive”; under `c1ccc2occc2c1`, “inactive”.
For `COC(=O)CCC(=O)OC`, the molecule was classed as inactive.
Take `CC(=O)CC(c1ccccc1)c1c(O)c2ccccc2oc1=O` (centres undefined): the molecule was classed as inactive.
Same read-out and setting: as for `CCc1cc(C2=C(C(=O)O)N(c3ccccc3C(F)(F)F)S(=O)(=O)c3ccccc32)cc2c1OCO2`, the entry is “inactive”; as for `CCCCc1nc2cccnc2n1Cc1ccc(-c2ccccc2-c2nnn[nH]2)cc1`, “inactive”.
The same measure, in the same setting: under `CCCCC(CC)CO` (centres undefined) stands “inactive”; under `CC1=C(C)S(=O)(=O)CCS1(=O)=O`, “inactive”; under `CCCCC(CC)COP(=O)(OCC(CC)CCCC)OCC(CC)CCCC` (centres undefined), “inactive”.
The same measure, in the same setting: under `CC(COCC(C)OC(=O)c1ccccc1)OC(=O)c1ccccc1` (centres undefined) stands “inactive”; under `CC1(C)C(=O)NC(=O)N1CO`, “inactive”.
As to `CCCCCCC(CCCCCCCCCCC(=O)OCC(COC(C)=O)OC(C)=O)OC(C)=O` (centres undefined), the result was inactive.
As for `O=Cc1ccccc1C=O`, the outcome was inactive.

Read-out in the next assay: Insulin Like Growth Factor 1 (IGF1), IGF1 (gene 3479)
In words: LTEA_HepaRG_IGF1: Life Technologies and Expression Analysis (LTEA) Assay for Insulin Like Growth Factor 1 (IGF1) using HepaRG (AID 2283506). The following applies: mRNA level, 48 h; actives raise or lower the signal. The method in brief: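 Endpoint: IGF1 mRNA change by qRT-PCR, housekeeping-normalized, fitted bidirectionally relative to 0.5% DMSO vehicle. Human HepaRG cells were treated 48 h in serum-free induction medium, eight half-log concentrations topping at 100 uM.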
`CC(C)OC(=O)C(C)(C)Oc1ccc(C(=O)c2ccc(Cl)cc2)cc1`: the result was inactive.
Take `CCCC[C@H]1CN(CC2CCOCC2)C(=O)OC12CCN(C1(C)CCN(C(=O)c3c(C)ncnc3C)CC1)CC2`: the call was inactive.
On the same count and under the same terms, as for `OCC(CO)n1cnc(-c2ccc(F)cc2)c1-c1ccnc(Oc2ccccc2)n1`, the entry is “inactive”; as for `CC(C)c1cccc(C(C)C)c1`, “inactive”.
Still for that read-out and setting: as for `CC(=O)S[C@H](C(=O)N[C@H]1Cc2ccccc2[C@H]2CCC[C@@H](C(=O)O)N2C1=O)C(C)C`, the entry is “inactive”; as for `O=C(Oc1ccccc1)c1cccc(C(=O)Oc2ccccc2)c1`, “inactive”.
In the case of `CN(C)C(=O)NC1(c2ccccc2)CCN(CC[C@@]2(c3ccc(F)c(F)c3)CN(C(=O)c3ccccc3)CCO2)CC1`, the AC50 was 15.7 µM (active).
On the same count and under the same terms, under `CC(C)c1cccc(C(C)C)c1NC(=O)NS(=O)(=O)c1cc(C(C)(C)O)co1` stands 50 µM (active).
For `CC(C)(C)c1ccccc1`, the result was inactive.
The same measure, in the same setting: under `c1ccc2occc2c1` stands “inactive”; under `COC(=O)CCC(=O)OC`, “inactive”; under `CCCCC(CC)CO` (centres undefined), “inactive”.
On to `CC1=C(C)S(=O)(=O)CCS1(=O)=O`, for which the AC50 was 50 µM (active).
As for `CCCCC(CC)COP(=O)(OCC(CC)CCCC)OCC(CC)CCCC` (centres undefined), the outcome was inactive.
Still for that read-out and setting: under `CC1(C)C(=O)NC(=O)N1CO` stands “inactive”.

Read-out in the next assay: Intercellular Adhesion Molecule 1 (ICAM1), ICAM1 (gene 3383)
Briefly: LTEA_HepaRG_ICAM1: Life Technologies and Expression Analysis (LTEA) Assay for Intercellular Adhesion Molecule 1 (ICAM1) using HepaRG (AID 2283507). The following applies: mRNA level, 48 h; actives raise or lower the signal. The method in brief: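 Gain or loss of transcript in HepaRG hepatic cells is quantified by qRT-PCR after 48 h chemical exposure (up to 100 uM, half-log steps), with DMSO as baseline.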
For the molecule `CC(C)OC(=O)C(C)(C)Oc1ccc(C(=O)c2ccc(Cl)cc2)cc1`, the molecule was classed as inactive.
The same measure, in the same setting: as for `CCCC[C@H]1CN(CC2CCOCC2)C(=O)OC12CCN(C1(C)CCN(C(=O)c3c(C)ncnc3C)CC1)CC2`, the entry is “inactive”; as for `CCCCCCCCCCCCCCOS(=O)(=O)O`, “inactive”; as for `OCC(CO)n1cnc(-c2ccc(F)cc2)c1-c1ccnc(Oc2ccccc2)n1`, “inactive”.
The same measure, in the same setting: under `CC(C)(O)c1ccc(CNC(=O)c2cccnc2Oc2ccc(F)cc2)cc1` stands “inactive”; under `Cc1cc(SC2=C(O)C[C@@](CCc3ccc(N)cc3)(C(C)C)OC2=O)c(C(C)(C)C)cc1CO`, “inactive”; under `N[C@@H](Cc1c[nH]c2ccccc12)C(=O)O`, “inactive”.
The same measure, in the same setting: under `CC(C)c1cccc(C(C)C)c1` stands “inactive”; under `CC(=O)S[C@H](C(=O)N[C@H]1Cc2ccccc2[C@H]2CCC[C@@H](C(=O)O)N2C1=O)C(C)C`, “inactive”.
In the case of `COc1ccc(C(=O)Nc2nc3ccccc3c(NCc3ccccc3)c2C#N)cc1`, the call was inactive.
On the same count and under the same terms, under `O=C(Oc1ccccc1)c1cccc(C(=O)Oc2ccccc2)c1` stands “inactive”.
The same measure, in the same setting: under `CN(C)C(=O)NC1(c2ccccc2)CCN(CC[C@@]2(c3ccc(F)c(F)c3)CN(C(=O)c3ccccc3)CCO2)CC1` stands “inactive”; under `CC(C)c1cccc(C(C)C)c1NC(=O)NS(=O)(=O)c1cc(C(C)(C)O)co1`, “inactive”.
As to `O=C1c2c(O)cccc2Cc2cccc(O)c21`, the molecule was classed as inactive.
As to `O=[Si]=O`, the result was inactive.
Same read-out and setting: as for `CC(N)=O`, the entry is “inactive”; as for `CC(C)(C)c1ccccc1`, “inactive”.
The same measure, in the same setting: under `Cc1ccc(C(C)(C)C)c(O)c1` stands “inactive”.
Still for that read-out and setting: under `c1ccc2occc2c1` stands “inactive”; under `COC(=O)CCC(=O)OC`, “inactive”; under `CC(=O)CC(c1ccccc1)c1c(O)c2ccccc2oc1=O` (centres undefined), “inactive”.
As for `CCc1cc(C2=C(C(=O)O)N(c3ccccc3C(F)(F)F)S(=O)(=O)c3ccccc32)cc2c1OCO2`, the AC50 is 50 µM (active).
For `CCCCc1nc2cccnc2n1Cc1ccc(-c2ccccc2-c2nnn[nH]2)cc1`, the molecule was classed as inactive.
Still for that read-out and setting: as for `CCCCC(CC)CO` (centres undefined), the entry is “inactive”.
`CC1=C(C)S(=O)(=O)CCS1(=O)=O`: the call was inactive.
On the same count and under the same terms, under `CCCCC(CC)COP(=O)(OCC(CC)CCCC)OCC(CC)CCCC` (centres undefined) stands “inactive”.
The same measure, in the same setting: as for `CC(COCC(C)OC(=O)c1ccccc1)OC(=O)c1ccccc1` (centres undefined), the entry is “inactive”.
On the same count and under the same terms, as for `CC1(C)C(=O)NC(=O)N1CO`, the entry is “inactive”; as for `CCCCCCC(CCCCCCCCCCC(=O)OCC(COC(C)=O)OC(C)=O)OC(C)=O` (centres undefined), “inactive”; as for `O=Cc1ccccc1C=O`, “inactive”.
